From PubChem BioAssay AID1021 (Emory University Molecular Libraries Screening Center, 2008)
Among all 220,000 compounds or so, about 2,100 (0.95%) were called active.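 How the source made its calls: active means compounds that cut the binding signal by more than half at the single screening dose; inactive means the rest.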 What follows is part of a selection rich in actives, with near analogues and random picks from the rest.

Target: Induced myeloid leukemia cell differentiation protein Mcl-1 (Homo sapiens) (UniProt Q07820)
Experiment: disruptors of Mcl-1 and Bid BH3 peptide – biochemical, TR-FRET, 1536-well, primary screen (AID 1021);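 further: His-tagged Mcl-1 with europium anti-His antibody binding Bid BH3 peptide; 0% = Mcl-1 plus peptide wells and 100% = peptide-only wells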
Details: TR-FRET Mcl-1/Bid-Dy647 peptide binding, at 21.7 µM, active compounds read high

Induced myeloid leukemia cell differentiation protein Mcl-1 (Homo sapiens), sequence (Q07820 whole entry, looked up): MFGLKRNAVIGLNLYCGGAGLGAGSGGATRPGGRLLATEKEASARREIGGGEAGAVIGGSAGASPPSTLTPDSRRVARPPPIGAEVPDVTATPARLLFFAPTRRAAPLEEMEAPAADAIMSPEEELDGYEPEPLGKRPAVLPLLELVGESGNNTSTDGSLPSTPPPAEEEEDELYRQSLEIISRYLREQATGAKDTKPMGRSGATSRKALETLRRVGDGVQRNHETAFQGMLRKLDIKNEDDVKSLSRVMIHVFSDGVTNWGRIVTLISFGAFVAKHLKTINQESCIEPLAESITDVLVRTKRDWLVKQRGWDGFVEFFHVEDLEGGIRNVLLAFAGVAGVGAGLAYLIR

Row | SMILES | inhibition
1 | O=C(Oc1cccnc1)c1cc2ccccc2oc1=O | 19.8% (inactive)
2 | Cc1c(/C=N/N2C(=O)C3C4C=CC(C4)C3C2=O)c2ccccc2n1C (configuration not stated) | 59.1% (active)
3 | COc1ccccc1Cn1c(CO)nc2ccccc21 | -24.8% (inactive)
4 | COC(=O)CCCC1=CC2=C(c3ccccc3)C(=O)C(C)(OC(=O)C3CCCC3)C(=O)C2=CN1c1ccc(OC)cc1 (configuration not stated) | -60.4% (inactive)
5 | COc1ccc(OC)c(Nc2nc3ccccc3n3cnnc23)c1 | -7.62% (inactive)
6 | Cc1ccc(Nc2cc(=O)n(C3CCCCC3)c(=O)[nH]2)cc1C | 94.6% (active)
7 | COc1ccc2c(c1)C(C)=CC(C)(C)N2C(=O)Nc1ccccc1 | -36.6% (inactive)
8 | COc1ccc2nc(Nc3nc4ccc(NC(C)=O)cc4s3)sc2c1 | 72.8% (active)
9 | CCOC(=O)c1c(NC(=S)NC)sc2c1CCCC2 | -22.5% (inactive)
10 | O=C(NCc1ccco1)c1nn2cccnc2c1Cl | -10.8% (inactive)
11 | CC1(C)OC(=O)N2CCc3ccccc3C21C (configuration not stated) | 6.73% (inactive)
12 | CCS(=O)(=O)c1ccc2c(c1)N(S(=O)(=O)c1ccccc1)CC(C(=O)O)O2 (configuration not stated) | 52.3% (active)
13 | COc1ccc(CCNC(=O)COC(=O)C2CCCCC2)cc1 | -25.9% (inactive)
14 | c1ccc(CSc2nnc(-c3ccco3)c(-c3ccco3)n2)cc1 | 91.7% (active)
15 | Cc1cccc(NC(=O)c2ccc3ccccc3n2)n1 | -24% (inactive)
16 | O=c1c2ccccc2nnn1CSc1nnnn1-c1ccccc1 | -28.6% (inactive)
17 | CC(C)C(=O)N1CCC2(CC1)Oc1ccc(F)cc1C(=O)C21CC(c2ccccc2)=NO1 (configuration not stated) | -8.72% (inactive)
18 | COc1ccc(CN2CCn3ncc(C(=O)Nc4ccc(Cl)cc4Cl)c3C2=O)cc1 | 32% (inactive)
19 | CN(C)c1ccc(/C=C/C(=O)c2ccc(O)cc2)cc1[N+](=O)[O-] | -2.27% (inactive)
20 | COc1ccc2[nH]c(=S)cc(C)c2c1 | -43.7% (inactive)
21 | CCNC(=S)N1CCN(c2ncccn2)CC1 | -29.3% (inactive)

Row | SMILES | inhibition
22 | Cc1cccc(C2C3=C(CCCC3=O)N=C3c4ccccc4C(=O)C32)c1 (configuration not stated) | -45% (inactive)
23 | CCc1ccnc(NS(=O)(=O)c2ccc3c(c2)OCCO3)c1 | -5.34% (inactive)
24 | COc1ccc(C(=O)C2CCCN(Cc3ccc4nonc4c3)C2)c(C)c1 (configuration not stated) | -14.3% (inactive)
25 | COc1ccc2nc(NC(=O)NC3CCCCC3)sc2c1 | -6.76% (inactive)
26 | Cc1ccc(C(=O)OC2=CC(=O)CC(C)(C)C2)cc1 | 89.4% (active)
27 | COc1ccc(C(=O)NNS(=O)(=O)c2ccc(C)cc2)cc1 | -16.3% (inactive)
28 | CCOC(=O)CNC(=O)CSc1nnc(COc2ccc(Cl)cc2)n1CC | 59% (active)
29 | C=CCN(c1ccccc1C(=O)NCC(=O)OCC)S(=O)(=O)c1ccc(C)cc1 | -11.3% (inactive)
30 | O=C(Nc1ccccc1)c1ccc2c(c1)OCO2 | 1.56% (inactive)
31 | CC1COc2ccccc2N1C(=O)c1cccnc1Cl (configuration not stated) | -17.1% (inactive)
32 | Cc1cccn2c(CNCC(C)Oc3cccnc3)c(C(=O)N3CCOCC3)nc12 (configuration not stated) | -13.2% (inactive)
33 | CCCCN1Cc2c(nc3cc(-c4ccccc4)[nH]n3c2=O)C1=O | -37.8% (inactive)
34 | CCN(CC)c1ccc(NC(=O)C2CCC(CNc3c(N4CCCC4)c(=O)c3=O)CC2)c(C)c1 (configuration not stated) | -70.9% (inactive)
35 | Cc1ccc(-c2nc(SCC(=O)Nc3ccccc3OC(F)F)c3c(C)c(C(=O)O)sc3n2)cc1 | 79.3% (active)
36 | O=C(Oc1cccc(N2C(=O)C3C4c5ccccc5C(c5ccccc54)C3C2=O)c1)c1ccco1 (configuration not stated) | 92% (active)
37 | COc1ccc(/C=C/CN2CCN(Cc3ccc(C)cc3)C(CCO)C2)cc1 (configuration not stated) | -9.23% (inactive)
38 | Cc1c(C(=O)Nc2ccccc2)sc2nc3n(c(=O)c12)CCCCC3 | -9.14% (inactive)
39 | Cc1cc(NS(=O)(=O)c2ccc(NC(=O)c3cccc(OC(F)F)c3)cc2)nc(C)n1 | -2.38% (inactive)
40 | CCC(CC)NC(=O)CSc1nnc(-c2c[nH]c3ccccc23)o1 | 1.1% (inactive)
41 | CCCNC(=O)NC(=O)COC(=O)CC(NC(N)=O)c1ccc(Cl)cc1 (configuration not stated) | -14.2% (inactive)
42 | CCOC(=O)c1cnc2[nH]c3ccccc3n2c1=O | 10.7% (inactive)

Row | SMILES | inhibition
43 | O=S(=O)(c1ccc(-c2ccccc2)cc1)N1CCCC1 | -19.2% (inactive)
44 | Cn1cccc1/C=N/NC(=O)CNc1cccc2ccccc12 | -45.9% (inactive)
45 | COC(OC)c1ccnc(SCc2ccccc2Cl)n1 | -7.91% (inactive)
46 | COc1cccc(/C=N/Nc2cc(C)nc(-c3ccccc3O)n2)c1O | -54.1% (inactive)
47 | CCn1cc(C(=O)NCc2ccc3c(c2)OCO3)c2cc(OC)c(OC)cc2c1=O | 38.8% (inactive)
48 | CNC1(c2nnnn2-c2c(C)cccc2C)CCOC(C)(C)C1 (configuration not stated) | -15.5% (inactive)
49 | CNC(=O)c1cccc2nc3ccccc3nc12 | -18.3% (inactive)
50 | CC(Sc1nnc2c(n1)C1CCC2(C)C1(C)C)C(=O)Nc1ccccc1 (configuration not stated) | 66.7% (active)
51 | CC/S(CC1CC1(Cl)Cl)=N\S(=O)(=O)c1ccc(C)cc1 (configuration not stated) | -4.99% (inactive)
52 | O=C(O)CSc1nnc(-c2ccc3c(c2)OCO3)n1-c1ccccc1 | -2.66% (inactive)
53 | COc1ccc(CCNc2cc(C)nc3c(-c4ccc(Cl)cc4)c(C)nn23)cc1OC | 5.91% (inactive)
54 | O=C(O)CC12CC3CC(C1)CC(n1ncc(NCc4ccc(F)cc4)c(Cl)c1=O)(C3)C2 | -0.52% (inactive)
55 | Cc1ccc2nc(-c3cccc(Br)c3)cc(C(=O)Nn3cnnc3)c2c1 | -15.1% (inactive)
56 | O=C(O)c1ccc(NS(=O)(=O)c2cccc3nsnc23)cc1 | 101% (active)
57 | COc1ccc(Nc2ncnc3sc(-c4ccccc4)cc23)c(OC)c1 | -15% (inactive)
58 | COc1cc(/C=N/Nc2nc3ccccc3s2)ccc1O | -5.09% (inactive)
59 | O=C(CN1CCN(c2ccc(O)cc2)CC1)Nc1cc(S(=O)(=O)N2CCOCC2)ccc1Cl | -49.6% (inactive)
60 | Cc1cc(N2CCN(c3ccccc3)CC2)nc(N2CCOCC2)n1 | -98.4% (inactive)
61 | CCN(CC)S(=O)(=O)c1ccc(N2CCCC2)c(NS(=O)(=O)c2cccs2)c1 | -28.4% (inactive)
62 | Cc1nn(C)c(C)c1Sc1ccccc1N | -33.5% (inactive)
